Screening data (PubChem)
Cardio protect – myocardial damage modulation in H9c2 cells | 0.63% of 360,000 active | protection from H2O2 cell death, % at 20 µM | H9c2 cardiomyocytes, H2O2 injury protection, ATPLite, 2 h | AID 588492;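 active = compounds giving at least 50% protection of heart cells from peroxide-induced death in the single-dose screen, raw or plate-pattern-corrected value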
PfM18AAP inh – blocks P. falciparum M18 aspartyl aminopeptidase. AID 1822. recombinant PfM18AAP, H-Glu-NHMec fluorogenic cleavage. inhibition, % at 7.35 µM. 1.2% of 290,000 active;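 active = inhibition above the campaign mean inhibition over all tested compounds plus 3 SD, cut at about 28% in these data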
PHOSPHO1 inh – inhibitors of human PHOSPHO1 phosphatase; AID 1565; 1.1% of 290,000 active; recombinant PHOSPHO1, absorbance phosphatase assay; inhibition, % at 13.3 µM; in the data active = inhibition above about 60%
Target sequence (Q8TCT1 whole entry, looked up): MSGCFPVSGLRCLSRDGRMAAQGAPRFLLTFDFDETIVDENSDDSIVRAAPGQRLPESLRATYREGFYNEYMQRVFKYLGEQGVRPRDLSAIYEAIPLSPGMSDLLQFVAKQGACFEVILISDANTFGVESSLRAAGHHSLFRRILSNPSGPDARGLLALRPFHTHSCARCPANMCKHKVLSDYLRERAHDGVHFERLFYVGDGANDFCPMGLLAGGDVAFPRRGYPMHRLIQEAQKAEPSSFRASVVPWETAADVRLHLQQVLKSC
ALR H2O2 inh – blocks human ALR sulfhydryl oxidase activity; 3.8% of 290,000 active; P55789; inhibition, % (no concentration beside the values); purified ALR, DTT oxidation, H2O2 HRP-luminol luminescence;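 active = mean replicate inhibition above about 79%, with every replicate also reaching it, limit read from the data; inconclusive = only one of the two criteria met; inactive = mean below limit and not every replicate reaching it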
Target sequence (P55789 whole entry, looked up): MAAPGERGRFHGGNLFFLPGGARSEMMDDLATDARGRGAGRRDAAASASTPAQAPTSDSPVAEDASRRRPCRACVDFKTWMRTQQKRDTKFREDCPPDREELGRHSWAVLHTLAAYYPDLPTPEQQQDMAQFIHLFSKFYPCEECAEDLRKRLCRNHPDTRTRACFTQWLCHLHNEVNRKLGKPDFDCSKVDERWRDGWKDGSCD
PfGluPho inh – PfG6PD (Plasmodium falciparum) enzyme inhibition. PfGluPho enzyme, NADPH resazurin-diaphorase fluorescence. inhibition, % at 20 µM. 0.78% of 350,000 active. AID 504690;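 active = inhibition reaching at least a set limit at 20 µM in the primary screen, cut at about 59% in these data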
Hits are given with their value; i = inactive; ? = inconclusive; nt = no result given. This is a sample that favours compounds with a hit; in the whole collection about 5.6% have one here.

SMILES	Cardio protect	PfM18AAP inh	PHOSPHO1 inh	ALR H2O2 inh	PfGluPho inh
COCc1cc(C)nc(N2CCN(Cc3ccccc3)CC2)c1C#N	i	i	78.3	i	i
COc1ccc2[nH]c(=O)c(CN(Cc3ccco3)Cc3nnnn3Cc3ccccc3)cc2c1	66	i	i	i	i
CC(c1nnc(SCC(=O)c2c(N)n(C3CC3)c(=O)[nH]c2=O)n1-c1ccc(F)cc1)N(C)C (stereo unspecified)	i	nt	nt	i	i
O=C(/C=C/c1ccc(O)c(O)c1)OCCc1ccccc1	i	nt	nt	98	i
COCc1c(C(=O)Nc2ccc3nc(N4CCOCC4)sc3c2)oc2ccccc12	63.5	nt	nt	nt	i
O=C(CSc1nc2ccccc2[nH]1)Nc1ccc(N2CCOCC2)cc1	i	i	i	98.7	i
Oc1ccc2ccccc2c1-c1sc(Nc2ccccc2)n[n+]1-c1ccc(F)cc1	i	i	i	i	i
COc1ccc(-n2c(CNC(=O)c3ccc(S(=O)(=O)N4CCCC4)cc3)n[nH]c2=S)cc1	i	i	i	91	i
Cc1ccc(N2C(=O)CSC2c2cccs2)cc1 (stereo unspecified)	i	i	i	98.9	i
COc1ccc(S(=O)(=O)NCc2ccco2)cc1NC(=O)c1ccccc1	i	i	i	i	i
CC(=O)c1cccc(NC(=O)CCC(=O)Oc2ccc(C)cc2)c1	i	i	i	i	i
Cc1ccc(Oc2ccc(NS(=O)(=O)c3cccc(C(=O)O)c3)cc2)cc1	i	nt	nt	i	i
COc1ccc(NC(=O)c2ccc3c(c2)N(C)CCS3)cc1	i	i	i	i	i
Cc1c(NC(=O)OCCNC(=O)COc2ccc(Cl)cc2Cl)sc(=S)n1C	i	i	i	97	i
O=C(NCc1cccs1)c1cc(S(=O)(=O)N2CCOCC2)ccc1N1CCCC1	i	nt	nt	nt	i
Clc1ccc2[nH]c3c(c2c1)CCc1cn[nH]c1-3	i	i	i	99.0	i
COc1ccc(CN(C)CCCn2cnc(C(=O)Nc3ccc(C)c(C)c3)n2)cc1OC	i	nt	nt	nt	i
C(/CCc1ccccc1)=N\Nc1nc2ccccc2[nH]1	i	i	i	98.2	i
CNc1ccc(-c2cccc(CO)c2)cn1	i	nt	nt	nt	nt
COc1ccc2nc(NC(=O)CN3C(=O)NC4(CCCCC4)C3=O)sc2c1	i	i	i	i	i
CCCc1cc(=O)[nH]c(SCC(=O)NC(=O)c2ccccc2)n1	i	i	i	i	i
CC(=O)Nc1ccc(NCc2cccs2)cc1	i	i	i	95	i
COc1ccc(OC)c(NC(=O)c2sc3ncnc(N4CCN(c5ccccn5)CC4)c3c2C)c1	86	i	i	i	i
CCOc1ccc(/C=N/n2nnnc2N)cc1O	i	i	62.3	nt	i
CN(C)c1ccc(CNC(=O)C2(C)Cc3c(-c4cccc(C(F)(F)F)c4)ccnc3O2)cc1 (stereo unspecified)	i	nt	nt	nt	nt
SMILES	Cardio protect	PfM18AAP inh	PHOSPHO1 inh	ALR H2O2 inh	PfGluPho inh
CN(C(=O)c1ccccc1C(=O)OCC(=O)Nc1cccc(Br)c1)c1ccccc1	i	nt	nt	i	i
O=C(c1ccc(=O)oc1)N1CCCc2ccccc21	i	i	i	89	i
CCOc1ccc(-c2nc(CSCC(=O)N3CCN(C(=O)c4ccco4)CC3)c(C)o2)cc1	i	i	i	99.1	i
Cc1cc(C)cc(N=Cc2ccc([N+](=O)[O-])s2)c1	i	i	i	i	62.4
Cn1c(=O)c2c(ncn2CC(=O)N/N=C/c2ccco2)n(C)c1=O	i	i	i	i	i
Cc1cc(Cl)ccc1OCCCC(N)=O	i	i	i	nt	i
COc1ccccc1N1CCN(C(=O)c2cccc(S(=O)(=O)Nc3ccccc3F)c2)CC1	i	nt	nt	i	i
CCOC(=O)C1CCN(C(=O)CSCc2nc(-c3ccc(OCC)cc3)oc2C)CC1	i	i	i	98.9	i
CCOC(=O)c1c(-c2ccc(OC)cc2)csc1/N=C/C1C(=O)CCCC1=O	i	33.5	i	i	i
COc1cccc(-c2cc(C(=O)NN3CCOCC3)c3ccccc3n2)c1	i	i	i	i	i
CCOc1ccc(S(=O)(=O)N2CCC(C(=O)NCCc3ccc(S(N)(=O)=O)cc3)CC2)cc1	i	i	i	i	i
COc1ccc(CC(=O)Nc2sc3c(c2C(N)=O)CCCC3)cc1	i	i	i	i	i
O=C1CCC(=O)N1c1ccc(CSc2nc3ccccc3[nH]2)cc1	i	i	i	98.8	i
OC[C@@H]1CN(CCN2CCOCC2)C[C@H](n2cnc3c(N4CCCC4)ncnc32)O1	i	nt	nt	nt	nt
Nc1cccc(C(=O)Nc2ccc(N)cc2Cl)c1	i	i	i	99	i
O=c1cc(-c2cccc3ccccc23)[nH][nH]1	i	i	i	88.3	i
O=C(NCc1ccco1)c1ccc2sc([C@@H]3O[C@H](CO)[C@@H](O)[C@H]3O)nc2c1	i	nt	nt	nt	nt
CC(C)c1ccc(-c2csc3ncnc(N4CCN(C)CC4)c23)cc1	i	i	i	nt	i
O=C1CC(Sc2nnc(-c3ccccc3O)o2)C(=O)N1c1ccccc1 (stereo unspecified)	i	i	95.3	i	i
O=S(=O)(N/N=C1\CC(c2ccccc2)Oc2ccccc21)c1ccccc1 (stereo unspecified)	i	i	i	95.7	i
C#Cc1ccc(CN2CCC(Oc3cc(C(=O)NC4CC4)ccc3OC)CC2)cc1	i	i	i	nt	i
O=C(Nc1cccnc1)C1Cc2c(-c3ccco3)ccnc2O1 (stereo unspecified)	i	nt	nt	nt	nt
O=C(NCCCc1ccccc1)c1ccc(CS(=O)Cc2ccccc2Cl)o1 (stereo unspecified)	i	i	i	i	i
Cc1c(NC(=O)OCCNC(=O)Nc2ccccc2)sc(=S)n1C	i	i	i	98	i
CN=c1scc(C)n1/N=C/c1ccc2c(c1)OCO2	i	i	i	98	i
SMILES	Cardio protect	PfM18AAP inh	PHOSPHO1 inh	ALR H2O2 inh	PfGluPho inh
CCCCNc1cc(=O)n(C)c(=O)n1C	i	i	i	i	i
COc1ccc(Cl)c2sc(N(CCN(C)C)C(=O)c3ccc4c(c3)OCCO4)nc12	i	nt	nt	i	i
CC(=O)c1ccc(-n2nnnc2SCC(=O)Nc2cccc(NC(=O)c3ccco3)c2)cc1	i	i	i	99.1	i
Cn1c(-c2ccc(F)cc2)cnc1NCc1cc2c(cc1[N+](=O)[O-])OCO2	i	i	i	93	i
CCC1(C)N(O)C(C)(C)C(c2ccc(F)cc2)=[N+]1[O-] (stereo unspecified)	i	28.6	i	i	i
Cc1cccc(-c2nc(CSCC(=O)N3CCN(c4ccccn4)CC3)c(C)o2)c1	i	i	i	nt	i
Cc1ccc2nc(-c3cccc(S(=O)(=O)N4CC(C)OC(C)C4)c3)cn2c1 (stereo unspecified)	i	i	i	98	i
C=CC[n+]1c(C)csc1Nc1cccc(Br)c1	i	i	i	97	i
COc1ccccc1N1CCN(C(=O)c2sc3ncnc(N4CCN(c5ccccn5)CC4)c3c2C)CC1	i	i	i	i	i
